# Data reported in article PMC4336329 (PLoS ONE, 2015).
# In all, about 310,000 compounds went through this assay and about 14,000 (4.5%) showed an effect of 50% or more. Effects have a minus sign here. What follows is part of a selection rich in strong results, with near analogues and random picks from the rest.
# Biological target: human ether-à-go-go-related gene (hERG) potassium channel (human, UniProt Q12809)
# Experiment: primary screen, population patch clamp on CHO cells stably expressing hERG; higher = less effect of the substance
# 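Further: peak tail current of the secondary pulse compared with the same well before compound.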
# Sequence of human ether-à-go-go-related gene (hERG) potassium channel (Q12809 whole entry, looked up): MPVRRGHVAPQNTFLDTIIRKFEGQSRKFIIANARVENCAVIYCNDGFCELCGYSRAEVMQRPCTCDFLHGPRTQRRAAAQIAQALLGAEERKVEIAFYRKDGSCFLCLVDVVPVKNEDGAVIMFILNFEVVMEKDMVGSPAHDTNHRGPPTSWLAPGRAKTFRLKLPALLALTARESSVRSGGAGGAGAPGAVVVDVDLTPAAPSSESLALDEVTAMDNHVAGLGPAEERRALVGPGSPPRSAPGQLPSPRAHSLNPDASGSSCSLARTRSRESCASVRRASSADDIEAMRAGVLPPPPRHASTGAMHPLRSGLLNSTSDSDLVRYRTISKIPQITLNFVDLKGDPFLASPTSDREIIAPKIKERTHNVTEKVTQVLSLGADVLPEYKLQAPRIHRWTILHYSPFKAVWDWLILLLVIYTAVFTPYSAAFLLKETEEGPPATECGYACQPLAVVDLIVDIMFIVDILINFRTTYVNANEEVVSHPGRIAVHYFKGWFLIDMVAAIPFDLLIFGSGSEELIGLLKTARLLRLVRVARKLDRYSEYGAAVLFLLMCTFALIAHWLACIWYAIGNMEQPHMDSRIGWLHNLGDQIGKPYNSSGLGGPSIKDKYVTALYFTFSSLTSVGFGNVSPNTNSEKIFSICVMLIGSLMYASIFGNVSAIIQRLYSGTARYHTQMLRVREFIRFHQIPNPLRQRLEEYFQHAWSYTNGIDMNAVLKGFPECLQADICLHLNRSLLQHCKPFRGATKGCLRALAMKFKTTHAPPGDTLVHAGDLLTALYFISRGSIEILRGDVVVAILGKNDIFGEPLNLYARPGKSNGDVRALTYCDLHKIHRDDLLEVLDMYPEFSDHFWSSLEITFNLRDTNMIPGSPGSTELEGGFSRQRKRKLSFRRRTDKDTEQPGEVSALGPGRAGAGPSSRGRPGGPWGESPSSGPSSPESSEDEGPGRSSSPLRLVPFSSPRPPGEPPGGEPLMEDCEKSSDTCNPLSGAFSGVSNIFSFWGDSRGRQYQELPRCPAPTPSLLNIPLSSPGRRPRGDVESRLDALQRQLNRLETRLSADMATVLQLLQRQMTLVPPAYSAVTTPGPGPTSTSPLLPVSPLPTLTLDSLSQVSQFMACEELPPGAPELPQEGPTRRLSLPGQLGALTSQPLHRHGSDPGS
row,Structure (SMILES),"hERG current change (%, negative = inhibition) at 10uM"
1,O=C(c1cccc(S(=O)(=O)N2CCN(c3ccc(F)cc3)CC2)c1)N1CCCCCCC1,-45.2%
2,COc1ccc(N2CCN(CCCNC(=O)Cn3c(=O)c4cccn4c4ccccc43)CC2)cc1,-43.7%
3,Cc1ccc(CNC(=O)C(c2ccccc2)c2ccccc2)cc1,-64%
4,COC(=O)NNC(=O)c1ccc(Cl)cc1Cl,19.8%
5,CC1=C(C(=O)Nc2ccccc2)C(c2ccco2)NC(=O)N1 (stereo not shown),14.5%
6,O=c1[nH]c(=O)n(Cc2ccccc2)c(O)c1C=NCCCn1ccnc1,1.23%
7,Clc1ccc(C(c2nnnn2C2CCCC2)N2CCN(Cc3ccncc3)CC2)cc1 (stereo not shown),-71.7%
8,CCOc1ccc(NS(=O)(=O)c2ccc(NC(=S)NC(=O)CC(C)C)cc2)cc1,8.92%
9,CCC1(c2ccccc2)NC(=O)N(CC(=O)Nc2cc(Cl)ccc2N2CCN(C)CC2)C1=O (stereo not shown),-60.8%
10,O=C(COC(=O)c1ccccc1NC(=O)c1ccco1)NC1CC1,-19%
11,CCOC(=O)C1(CCCc2ccccc2)CCN(C(=O)CCn2cncn2)CC1,-56.4%
12,CN1CCN(C(=O)CN(C)S(=O)(=O)c2ccc(F)cc2)CC1,16.8%
13,COc1ccc(-c2[nH]ncc2-c2nc(C)cs2)c(O)c1,13.5%
14,Cc1cccn2c(=O)c3cc(C(=O)NCCc4ccccc4)c(=N)n(CCCn4ccnc4)c3nc12,-74.4%
15,CCn1c(C)[n+](CC)c2ccc(C(=O)N(C)c3ccccc3)cc21.[I-],37.4%
16,Cc1cc(NC(=O)c2cc(CC(C)C)on2)no1,7.66%
17,Cn1cnnc1Sc1ccc(S(C)(=O)=O)cc1[N+](=O)[O-],13%
18,OC(COc1ccccc1)CN(Cc1ccccc1)CC(O)COc1ccccc1 (stereo not shown),-9.08%
19,CC1(/[N+]([O-])=C/c2cccc(Cl)c2)CCCCC1=O (stereo not shown),4.74%
20,Cc1ccc(-c2csc(N3CCN(CCCn4c(C(F)(F)F)nc5ccccc54)CC3)n2)cc1,-4.95%

row,Structure (SMILES),"hERG current change (%, negative = inhibition) at 10uM"
1,CCn1c(=O)c2c(nc3n2CCCN3CCc2ccc(OC)c(OC)c2)n(C)c1=O,-5.18%
2,COc1ccccc1N1CCN(C(=O)c2sc3nc(-c4ccc(F)cc4)cn3c2C)CC1,-34%
3,N#CCCN(Cc1cccnc1)C(=S)Nc1ccc(OC(F)F)cc1,-78.2%
4,CCOC(=O)c1cc(C(=O)Nc2sc3c(c2C#N)CCCC3)nn1C,12.4%
5,CC(C)Cn1nc(C(=O)NCc2ccccc2CN2CCCC2)c2ccccc2c1=O,-38.3%
6,CCCCS(=O)(=O)Nc1ccc(C(=O)NCC2CCCO2)cc1 (stereo not shown),-4.69%
7,CCS(=O)(=O)NCC(c1cccnc1)N1CCN(c2ccccc2)CC1 (stereo not shown),-28.1%
8,O=[N+]([O-])c1ccc(N2CCN(Cc3ccc(Br)o3)CC2)cc1,-65.1%
9,COCCNC(=O)Cn1cc(C(=S)N2CCCCC2)c2ccccc21,18.7%
10,O=C(Nc1ccc(Br)cc1)c1cccc(OC(=S)N2CCOCC2)c1,17%
11,CCCOc1ccc(N2C(=O)CC(NCC#N)C2=O)cc1 (stereo not shown),2.57%
12,N/C(=N\[N+](=O)[O-])N1CCN(C(=O)OC2CCCC2)CC1,19.4%
13,CCCn1cc(CN2CCCC(C(=O)c3ccc4c(c3)OCO4)C2)c(C)n1 (stereo not shown),-55.4%
14,CCCn1c(N)[n+](CC(=O)c2ccco2)c2ccccc21.[Br-],-11.1%
15,COc1ccc(N2CCN(C(=O)CC(NC(N)=O)c3cccc(Oc4ccccc4)c3)CC2)cc1 (stereo not shown),-7.97%
16,Cc1cccc(-c2nc(CS(=O)CC(=O)NCC3CCCO3)c(C)o2)c1 (stereo not shown),-5.24%
17,Cc1ccc(C(c2nnnn2Cc2ccccc2)N2CCN(Cc3ccccc3)CC2)cc1 (stereo not shown),-79%
18,Cc1oc(-c2ccc(Cl)cc2)nc1CN1CCCC(C(=O)NCCCN2CCCC2=O)C1 (stereo not shown),-30.8%
19,CN(C)S(=O)(=O)c1cccc(C(=O)Nc2ccc(S(=O)(=O)N3CCCC3)cc2)c1,25.5%
20,CCOc1ccc(CCNc2cc(C)nc3ncnn23)cc1OCC,-5%

row,Structure (SMILES),"hERG current change (%, negative = inhibition) at 10uM"
1,C[C@@H](C(=O)NCc1ccccc1)[C@H]1C[C@]1(C)[C@H](NC(=O)OCc1ccccc1)c1ccccc1,-21.3%
2,Cc1ccccc1C(=O)NCCCNC(=O)c1cnccn1,13.5%
3,FC(F)(F)c1nc2ccccc2nc1N/N=C\c1ccccc1,12.3%
4,CN(C)CC(O)COC(c1ccccc1)c1ccccc1 (stereo not shown),-51.6%
5,O=C(CCN1C(=O)C2C3C=CC(C3)C2C1=O)N1CCN(c2ccccc2F)CC1 (stereo not shown),-4.87%
6,CCN(CC(=O)Nc1ccc(NC(C)=O)cc1)C(=O)CSCC(=O)Nc1ccc(C)cc1,2.95%
7,O=C(NCCCN1CCOCC1)/C(=C/c1cccnc1)NC(=O)c1ccccc1,-25%
8,CCN(CC)CCN(C(=O)CN1C(=O)c2ccccc2C1=O)c1nc2cc3c(cc2s1)OCO3.Cl,-17.8%
9,O=C(NCCCN=C1NS(=O)(=O)c2ccccc21)c1ccco1,-10%
10,O=C(O)CCCNc1cc(N2CCN(C(=O)c3ccco3)CC2)c2noc3c2c1C(=O)c1ccccc1-3,19%
11,CC(=O)N1CCCc2cc(S(=O)(=O)N3CCCC(C(=O)N4CCN(c5ccccc5)CC4)C3)ccc21 (stereo not shown),-21.3%
12,CCOC(=O)N1C2=NC(C(=O)OC)=C(C(=O)OC)[C@@H]3N(C)c4ccc(OC)cc4[C@]23C[C@H]1C(=O)OC,6.52%
13,Cc1ccc(-c2nc(CSCC(=O)N3CCN(c4ccccn4)CC3)c(C)o2)cc1,-25%
14,O=C(CCN1C(=O)c2ccccc2C1=O)C1=NN[C@@H]2C(=O)N(c3ccc(F)cc3)C(=O)[C@H]12,-5.4%
15,Cn1c(=O)c2c(ncn2CC(=O)Nc2ccccc2)n(C)c1=O,13.9%
16,COc1ccc(-c2csc(N(C)C(=O)c3cccs3)n2)cc1,-0.276%
17,O=C(O)c1cc([N+](=O)[O-])ccc1N1CCC(Cc2ccccc2)CC1,-4.42%
18,COc1ccc(C(=O)O)cc1S(=O)(=O)N(C)C,16.6%
